# Calls of active or inactive are those of the source. Unless noted, the rule behind the calls is not given here.
# Legend:
# [1] = anti-His antibody binders, primary screen, artefact control for SMM control protein annotation, biochemical, small-molecule microarray, 635 nm fluorescence (AID 1128); details: anti-His Alexa647 antibody binding, higher = more signal;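 note: score merges feature fluorescence with signal-to-noise for each printed compound spot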
# [2] = tested on: Human papillomavirus type 1a E7 protein (residues 1-88); assay: HPV1a E7 small-molecule binders, primary screen, biochemical, small-molecule microarray, residues 1-88, 635 nm (AID 1129); details: small-molecule microarray binding, fluorescence 635 nm; higher = more signal
# [3] = biological target: Focal adhesion kinase 1 (Homo sapiens) (UniProt Q05397); assay: small-molecule microarray binders of FAK, primary screen, biochemical, 635/667 nm fluorescence, BSA, DTT (AID 1130); details: PTK2 binding, 635 nm fluorescence, higher = more signal;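 note: composite of spot emission at 667 nm and signal to noise over triplicate slides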
# Focal adhesion kinase 1 (Homo sapiens), sequence (Q05397 whole entry, looked up): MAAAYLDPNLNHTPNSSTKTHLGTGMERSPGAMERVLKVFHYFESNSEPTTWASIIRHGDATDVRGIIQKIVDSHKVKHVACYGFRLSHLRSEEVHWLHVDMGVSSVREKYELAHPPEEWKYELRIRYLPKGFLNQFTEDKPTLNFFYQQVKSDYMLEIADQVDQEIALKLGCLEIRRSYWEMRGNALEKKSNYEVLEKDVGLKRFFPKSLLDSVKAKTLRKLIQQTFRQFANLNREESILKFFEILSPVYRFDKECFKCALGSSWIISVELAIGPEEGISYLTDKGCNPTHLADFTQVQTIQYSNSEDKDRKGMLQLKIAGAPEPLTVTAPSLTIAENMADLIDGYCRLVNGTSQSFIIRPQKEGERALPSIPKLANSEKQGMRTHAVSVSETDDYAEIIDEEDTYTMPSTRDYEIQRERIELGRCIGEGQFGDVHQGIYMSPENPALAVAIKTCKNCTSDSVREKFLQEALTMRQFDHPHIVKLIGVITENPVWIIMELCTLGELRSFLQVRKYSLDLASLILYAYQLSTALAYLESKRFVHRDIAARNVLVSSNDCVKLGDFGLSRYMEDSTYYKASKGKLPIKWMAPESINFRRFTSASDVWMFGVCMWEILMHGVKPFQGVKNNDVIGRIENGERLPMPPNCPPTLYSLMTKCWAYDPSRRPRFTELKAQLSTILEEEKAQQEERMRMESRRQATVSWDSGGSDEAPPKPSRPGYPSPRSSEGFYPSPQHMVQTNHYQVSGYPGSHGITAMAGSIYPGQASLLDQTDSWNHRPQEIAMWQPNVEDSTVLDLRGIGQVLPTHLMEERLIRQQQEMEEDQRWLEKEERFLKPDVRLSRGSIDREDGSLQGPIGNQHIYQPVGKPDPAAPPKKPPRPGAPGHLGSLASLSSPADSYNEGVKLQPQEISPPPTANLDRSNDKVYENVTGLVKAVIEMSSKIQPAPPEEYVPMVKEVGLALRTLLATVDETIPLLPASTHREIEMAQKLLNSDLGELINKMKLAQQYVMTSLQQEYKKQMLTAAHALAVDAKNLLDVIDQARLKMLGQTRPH
# [4] = tested on: Fibrinogen (Alexa647-labelled); assay: fibrinogen binders on compound microarrays, profiling panel, artefact control for SMM control-protein annotation, biochemical, small-molecule microarray, 635/667 nm fluorescence (AID 1131); details: fibrinogen-A647 binding fluorescence, higher = more signal;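 note: z-score merges 667 nm fluorescence with per-spot signal-to-noise over triplicate slides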
# [5] = biological target: Follistatin (Homo sapiens) (UniProt P19883); assay: follistatin binders on small-molecule microarrays, primary screen, biochemical, small-molecule microarray, 635/667 nm fluorescence (AID 1132); details: FST binding, 635 nm fluorescence, higher = more signal
# Follistatin (Homo sapiens), sequence (P19883 whole entry, looked up): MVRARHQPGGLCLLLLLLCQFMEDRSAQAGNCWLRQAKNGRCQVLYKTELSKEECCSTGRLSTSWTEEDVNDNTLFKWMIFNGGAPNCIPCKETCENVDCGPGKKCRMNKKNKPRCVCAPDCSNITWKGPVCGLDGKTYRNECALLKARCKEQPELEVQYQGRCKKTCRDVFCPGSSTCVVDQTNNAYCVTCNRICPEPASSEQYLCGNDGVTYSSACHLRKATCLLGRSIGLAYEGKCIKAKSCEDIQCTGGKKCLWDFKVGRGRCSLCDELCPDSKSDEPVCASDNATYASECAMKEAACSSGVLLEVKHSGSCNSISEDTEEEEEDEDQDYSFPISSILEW
# [6] = biological target: Fibroblast growth factor 2 (Homo sapiens) (UniProt P09038); assay: FGF2 binders on small-molecule microarrays, primary screen, biochemical, small-molecule microarray, 635/667 nm fluorescence (AID 1133); details: small-molecule microarray binding, FGF2, fluorescence 635/667; higher = more signal
# Fibroblast growth factor 2 (Homo sapiens), sequence (P09038 whole entry, looked up): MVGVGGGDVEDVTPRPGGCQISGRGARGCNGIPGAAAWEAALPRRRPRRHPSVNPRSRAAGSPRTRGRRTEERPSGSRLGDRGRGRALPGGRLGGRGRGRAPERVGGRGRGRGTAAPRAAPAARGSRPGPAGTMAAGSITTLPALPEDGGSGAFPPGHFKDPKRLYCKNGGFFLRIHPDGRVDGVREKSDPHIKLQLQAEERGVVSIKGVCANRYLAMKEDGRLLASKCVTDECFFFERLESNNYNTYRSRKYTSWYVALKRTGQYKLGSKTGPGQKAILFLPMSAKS
# [7] = mitochondrial membrane potential change in A549 cells, profiling panel, cell-based, JC-1 fluorescence, basal, 24 h, 100 nL (AID 1138); details: higher = more signal;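 note: A549 lung adenocarcinoma cells under basal conditions with no added stimulus; test concentration not given here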
# Lefty1 = Lefty1 binders on small-molecule microarrays, primary screen, biochemical, small-molecule microarray, 635/667 nm fluorescence (AID 1139); details: small-molecule microarray binding, fluorescence 635/667; higher = more signal
# [8] = tested on: wheat germ agglutinin (Triticum aestivum), Alexa647-labelled; assay: wheat germ agglutinin binders on compound microarrays, profiling panel, artefact control for SMM control-protein annotation, biochemical, small-molecule microarray, 635/667 nm fluorescence (AID 1140); details: WGA-A647 binding, 635 nm fluorescence, higher = more signal;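 note: score merges 667 nm feature emission with signal to noise over triplicate slides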
# [9] = biological target: Luciferin 4-monooxygenase (Photinus pyralis) (UniProt P08659); assay: firefly luciferase enzyme inhibitors, primary screen, biochemical, luminescence, purified enzyme, 2006 set (AID 1141); details: SteadyGlo luminescence, 30 min, higher = more signal, called active from +8 up or from −8 down;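 note: cell-free assay with purified firefly luciferase at 100 ng per well in PBS; test concentration not given here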
# Luciferin 4-monooxygenase (Photinus pyralis), sequence (P08659 whole entry, looked up): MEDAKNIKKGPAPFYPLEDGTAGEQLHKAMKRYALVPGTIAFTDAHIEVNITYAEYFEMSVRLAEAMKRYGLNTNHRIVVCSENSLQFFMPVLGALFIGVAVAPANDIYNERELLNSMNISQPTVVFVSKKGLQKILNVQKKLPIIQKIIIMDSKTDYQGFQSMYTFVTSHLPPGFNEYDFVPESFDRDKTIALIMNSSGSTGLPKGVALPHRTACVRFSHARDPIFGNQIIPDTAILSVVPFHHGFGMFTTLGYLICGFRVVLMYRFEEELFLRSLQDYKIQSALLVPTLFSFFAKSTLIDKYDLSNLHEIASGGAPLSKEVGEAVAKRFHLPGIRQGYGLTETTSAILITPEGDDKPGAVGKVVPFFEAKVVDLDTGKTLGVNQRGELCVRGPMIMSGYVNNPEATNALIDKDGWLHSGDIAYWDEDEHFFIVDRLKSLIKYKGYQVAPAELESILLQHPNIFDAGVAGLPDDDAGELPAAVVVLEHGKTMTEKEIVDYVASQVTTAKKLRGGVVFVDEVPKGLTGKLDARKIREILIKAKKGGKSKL
# [10] = tested on: Wnt5a (protein binding on small-molecule microarray); assay: Wnt5a binders on small-molecule microarray, primary screen, biophysical, 635/667 nm fluorescence (AID 1142); details: 635 nm fluorescence, higher = more signal;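 note: fluorescence read at 667 nm with signal to noise per printed feature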
# [11] = cell viability in Huh7 cells, primary screen, cytotoxicity control for HCV replication inhibitor project, CellTiter-Glo luminescence, basal, 48 h (AID 1143); details: Huh7 HCV replicon, higher = more signal, called active from +8 up or from −8 down;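 note: Huh7 hepatoma cells carrying a hepatitis C replication reporter with no stimulus; test concentration not given here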
# [12] = P. aeruginosa biofilm formation inhibitors, primary screen, PAO1 strain, BacTiter-Glo luminescence, LB-PBS (AID 1144); details: 12 h, higher = more signal
# [13] = CREB reporter modulators without forskolin, primary screen, cell-based, PC12, CRE-LacZ reporter, unstimulated (AID 1145); details: no forskolin, luminescence, 4.5 h, higher = more signal, called active from +8 up or from −8 down
# [14] = CREB reporter modulators under forskolin, primary screen, cell-based, PC12, CRE-LacZ reporter, forskolin-stimulated (AID 1146); details: luminescence, 4.5 h, higher = more signal, called active from +8 up or from −8 down;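 note: PC12 cells with 6xCRE LacZ reporter stimulated by forskolin 10 µM; beta-galactosidase reporter signal reflecting CREB driven transcription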
# [15] = biological target: Streptavidin (Streptomyces avidinii) (UniProt P22629); assay: streptavidin binders on small-molecule microarray, primary screen, artefact control for SMM compound annotation, biophysical, 635/667 nm fluorescence (AID 1147); details: streptavidin binding, higher = more signal;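 note: signal reflects streptavidin binding to arrayed compounds as a control protein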
# Streptavidin (Streptomyces avidinii), sequence (P22629 whole entry, looked up): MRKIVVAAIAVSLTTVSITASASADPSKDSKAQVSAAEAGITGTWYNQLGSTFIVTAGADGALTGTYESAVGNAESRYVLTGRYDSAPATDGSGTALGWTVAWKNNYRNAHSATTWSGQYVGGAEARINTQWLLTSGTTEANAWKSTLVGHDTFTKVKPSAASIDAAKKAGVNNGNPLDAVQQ
# [16] = small-molecule binders of probe aInhba, primary screen, biochemical, small-molecule microarray, 635/667 nm fluorescence (AID 1148); details: higher = more signal;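 note: score merges 667nm spot fluorescence with signal-to-noise for antibody binding to printed compounds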
# Torsin-1A (Homo sapiens) [17] = biological target: Torsin-1A (Homo sapiens) (UniProt O14656); assay: torsin A binders from cell lysate, primary screen, small-molecule microarray, wild-type, 635/667 nm (AID 1149); details: COS7 hTOR1A-WT lysate, 635 nm fluorescence, higher = more signal
# Torsin-1A (Homo sapiens), sequence (O14656 whole entry, looked up): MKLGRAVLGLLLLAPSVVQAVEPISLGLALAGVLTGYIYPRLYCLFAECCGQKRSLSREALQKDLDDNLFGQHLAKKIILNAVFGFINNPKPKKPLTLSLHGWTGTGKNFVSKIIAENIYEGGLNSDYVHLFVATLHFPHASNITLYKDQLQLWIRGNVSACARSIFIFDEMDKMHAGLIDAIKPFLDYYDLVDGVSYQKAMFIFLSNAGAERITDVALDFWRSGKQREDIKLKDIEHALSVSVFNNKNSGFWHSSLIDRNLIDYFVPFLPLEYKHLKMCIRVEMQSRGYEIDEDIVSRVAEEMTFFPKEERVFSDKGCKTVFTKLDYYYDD
# Torsin-1A (Homo sapiens) [18] = biological target: Torsin-1A (Homo sapiens) (UniProt O14656); assay: small-molecule binders of mutant TOR1A in lysate, primary screen, cell lysate, small-molecule microarray, COS7 lysate, 635/667 nm fluorescence (AID 1150); details: COS7 hTOR1A mutant lysate, 635 nm fluorescence, higher = more signal;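 note: score pools 667 nm emission and signal to noise measuring lysate protein binding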
# [19] = tested on: Sonic hedgehog protein (Shh); assay: small-molecule binders of Shh protein, primary screen, biochemical, small-molecule microarray, 635/667 nm fluorescence (AID 1151); details: small-molecule microarray binding, 635 nm fluorescence; higher = more signal;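 note: Shh protein binding to compounds spotted on small-molecule microarray slides; score combines spot fluorescence intensity with signal-to-noise across triplicate slides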
smiles,measurement,setting,value
COC(=O)c1cn(C[C@@H](Cc2ccccc2)NC(=O)N[C@H](CO)CCc2oc(C(C)=O)c(C(=O)OC)c2C(=O)OC)nn1,composite z-score,[1],1.42
same,composite z-score,[2],0.533
same,composite z-score,[3],0.192
same,composite z-score,[4],0.729
same,composite z-score,[5],1.02
same,composite z-score,[6],0.86
same,z-score,[7],0.642
same,composite z-score,Lefty1,1.17
same,composite z-score,[8],0.235
same,z-score,[9],-0.373 (inactive)
same,composite z-score,[10],0.173
same,z-score,[11],-0.102 (inactive)
same,z-score,[12],0.201 (inactive)
same,z-score,[13],1.5 (inactive)
same,z-score,[14],-0.981 (inactive)
same,composite z-score,[15],0.304
same,composite z-score,[16],0.108
same,composite z-score,Torsin-1A (Homo sapiens) [17],0.658
same,composite z-score,Torsin-1A (Homo sapiens) [18],0.268
same,composite z-score,[19],1.93
Cc1cc(C)cc(N2C(=O)CSC2c2cccc([N+](=O)[O-])c2)c1 (stereo not given),composite z-score,[1],2.27
same,composite z-score,[2],1.22
same,composite z-score,[3],1.55
same,composite z-score,[4],1.03
same,composite z-score,[5],0.45
same,composite z-score,[6],0.963
same,z-score,[7],0.492
same,composite z-score,Lefty1,1.53
same,composite z-score,[8],1.1
same,z-score,[9],-0.992 (inactive)
same,composite z-score,[10],0.423
same,z-score,[11],-0.894 (inactive)
same,z-score,[12],0.75 (inactive)
same,z-score,[13],-0.438 (inactive)
same,z-score,[14],-1.04 (inactive)
same,composite z-score,[15],1.2
same,composite z-score,[16],0.0506
same,composite z-score,Torsin-1A (Homo sapiens) [17],0.337
same,composite z-score,Torsin-1A (Homo sapiens) [18],0.526
same,composite z-score,[19],0.899
COC(=O)c1ccc([C@H](NC(=O)c2ccco2)[C@]2(C)C[C@H]2C2CCCCC2)cc1,composite z-score,[1],-0.162
same,composite z-score,[2],-0.678
same,composite z-score,[3],-0.59
same,composite z-score,[4],-0.293
same,composite z-score,[5],-0.633
same,composite z-score,[6],-1.11
same,z-score,[7],-0.573
same,composite z-score,Lefty1,-1.58
same,composite z-score,[8],0.638
same,z-score,[9],1.34 (inactive)
same,composite z-score,[10],0.0108
same,z-score,[11],-2.84 (inactive)
same,z-score,[12],-0.635 (inactive)
same,z-score,[13],-0.368 (inactive)
same,z-score,[14],0.898 (inactive)
same,composite z-score,[15],0.689
same,composite z-score,[16],0.0659
same,composite z-score,Torsin-1A (Homo sapiens) [17],-2.21
same,composite z-score,Torsin-1A (Homo sapiens) [18],-0.568
same,composite z-score,[19],-1.21
COCCOC(=O)N1C(=O)[C@@]2(c3cc(C#CC4=CCCCC4)ccc31)[C@H](c1ccc(O)cc1)N1[C@H](c3ccccc3)[C@H](c3ccccc3)OC(=O)[C@H]1[C@@H]2C(=O)N1CCN(c2ncccn2)CC1,composite z-score,[1],-0.849
same,composite z-score,[2],-1.1
same,composite z-score,[3],-0.415
same,composite z-score,[4],-0.805
same,composite z-score,[5],-1.02
same,composite z-score,[6],-0.958
same,z-score,[7],0.381
same,composite z-score,Lefty1,-1.14
same,composite z-score,[8],-0.649
same,z-score,[9],1.18 (inactive)
same,composite z-score,[10],-0.299
same,z-score,[11],0.498 (inactive)
same,z-score,[12],-0.572 (inactive)
same,z-score,[13],-0.467 (inactive)
same,z-score,[14],-0.0588 (inactive)
same,composite z-score,[15],-1.34
same,composite z-score,[16],-0.152
same,composite z-score,Torsin-1A (Homo sapiens) [17],-0.692
same,composite z-score,Torsin-1A (Homo sapiens) [18],-1.27
same,composite z-score,[19],-0.589
COc1ccc(CN(C2=CC[C@@]3(C(N)=O)C(=O)C(Cl)=C(Cl)C(=O)[C@@]3(C#N)C2)S(=O)(=O)c2ccc(Br)cc2)cc1,composite z-score,[1],1.89
same,composite z-score,[2],0.289
same,composite z-score,[3],0.0558
same,composite z-score,[4],0.115
same,composite z-score,[5],-0.539
same,composite z-score,[6],-0.537
same,z-score,[7],-1.87
same,composite z-score,Lefty1,-0.53
same,composite z-score,[8],0.324
same,z-score,[9],-5.26 (inactive)
same,composite z-score,[10],-0.0312
same,z-score,[11],-3.6 (inactive)
same,z-score,[12],-0.897 (inactive)
same,z-score,[13],33.6 (active)
same,z-score,[14],119 (active)
same,composite z-score,[15],0.62
same,composite z-score,[16],-0.0006
same,composite z-score,Torsin-1A (Homo sapiens) [17],0.385
same,composite z-score,Torsin-1A (Homo sapiens) [18],0.448
same,composite z-score,[19],-0.245

# Reference: PubChem BioAssay
